pAkt inh – inhibitors of Akt phosphorylation; Neuro2A IGF-stimulated pAkt S473 HTRF, 20 min; stronger effect = lower value; activity change, % for hits at 50 µM; 0.32% of 360,000 active; in the data active means activity change below about -80%; inconclusive means mostly about -51% to -80%; further: on the % scale 0 is the no-effect control and ±100 the full control effect
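Neuro2A cells (4,500/well, DMEM with 0.5% FBS) were treated with compound at a single 50 µM final concentration, stimulated with 6 nM IGF for 20 min at 37 °C, and lysed. Phospho-Akt Ser473 was read by HTRF as 665/615 ratio ×10^4.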
MmCpn inh – M. maripaludis TRiC chaperonin inhibition; purified Mm-Cpn ATPase, ADP Transcreener TR-FRET; Potency, µM (series often up to 76.9 µM), without a hit: at the highest dose activity, negative = inhibition, usual class: inhibitors; 0.031% of 330,000 active; AID 504842; further: potency means the concentration at half of the fitted maximal effect; on the % scale 0 is the no-effect control and ±100 the full control effect; nearly all actives have a fitted effect of over 80% in size
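ATPase read-out: TR-FRET ADP immunoassay (anti-ADP Eu cryptate vs ADP-d2), ex 320 nm, em 590/665 nm; signal drops as ADP forms. Enzyme 25 nM, ATP 10 uM, 30 min at 37°C after 10 min compound preincubation.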
Epigenetic derep – regulators of epigenetic silencing causing reporter derepression in mouse cells | murine LDR cells, GFP reporter derepression, 30 h | Potency, µM (doses to about 53.9 µM), for inactives: at the highest dose GFP activation, hits mostly activators | 0.2% of 280,000 active | AID 1865; further: potency means the concentration at half of the fitted maximal effect; % of control where 0% means no effect; nearly all actives have a fitted effect of over 60% in size
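Murine LDR cells bearing a silenced CMV-driven GFP reporter were exposed to compound for 30 h at 37 C. After PBS washes, GFP-positive cells (20-120 um objects) counted by laser-scanning microplate cytometry.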
CCT chaperon mod – cytosolic chaperonin activity modulation. purified chaperonin ATPase assay, HTRF ADP detection, 30 min. activity change, % (no concentration beside the values), hits read low. 0.3% of 360,000 active. AID 651819; in the data active means activity change below about -30%; further: on the % scale 0 is the no-effect control and ±100 the full control effect
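TRiC at 40 or 20 nM final (batch-dependent) in 30 mM Tris pH 7.4, 100 mM KCl, 5 mM MgCl2, 1 mM DTT, with compound at single 76 uM and 10 uM ATP, 30 min at 37 deg C. ADP detected by HTRF Transcreener, 665/615 ratio.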
MBNL1 CUG block – MBNL1-poly(CUG) RNA binding inhibition | Potency, µM (doses to about 57.5 µM), for inactives: at the top dose activity change, negative = inhibition, hits mostly inhibitors | Q9NR56 | 0.036% of 280,000 active | TR-FRET MBNL1-His/biotin-(CUG)12 binding, 665/545 ratio | AID 2675; active means well fitted inhibition curve with a large enough effect in the signal ratio, with a control signal flat, not every such curve was filed as active; inconclusive means small, poorly fitted or top-dose-only effect, or effect the other way, or a change in a side signal; inactive means no such curve, though single readings can be large or run the other way; the % refers to the signal ratio; further: potency means the concentration at half of the fitted maximal effect; on the % scale 0 is the no-effect control and ±100 the full control effect
Target sequence (Q9NR56 whole entry, looked up): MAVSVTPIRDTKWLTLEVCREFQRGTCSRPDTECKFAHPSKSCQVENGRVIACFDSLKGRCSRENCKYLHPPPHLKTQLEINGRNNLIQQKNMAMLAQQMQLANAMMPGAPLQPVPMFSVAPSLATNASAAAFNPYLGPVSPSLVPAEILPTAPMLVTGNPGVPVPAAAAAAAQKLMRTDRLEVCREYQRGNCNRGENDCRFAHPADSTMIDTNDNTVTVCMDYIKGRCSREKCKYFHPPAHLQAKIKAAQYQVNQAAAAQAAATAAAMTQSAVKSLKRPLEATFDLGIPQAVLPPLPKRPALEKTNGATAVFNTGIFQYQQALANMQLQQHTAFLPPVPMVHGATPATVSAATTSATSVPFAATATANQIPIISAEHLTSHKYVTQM
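Compound titration spanned 92 nM–58 uM against the MBNL1-His/biotin-(CUG)12 complex. After 60 min at room temperature with 5 nM streptavidin-XL665 and 0.055 ng/ul terbium anti-His, ratiometric 665/545 nm emission (Ex 340 nm) normalized to controls.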
uPA generation – blocks generation of uPA at the cell surface; cell surface uPA generation assay, qHTS; Potency, µM (doses to about 38.3 µM), inactives show at the highest dose activity change, negative = inhibition, usual class: inhibitors; 0.31% of 330,000 active; active means well fitted inhibition curve with a large enough effect; inconclusive means small, poorly fitted or top-dose-only effect; inactive means no such curve, though single readings can be large or run the other way; tested in mouse RAW 264.7 cells; further: potency means the concentration at half of the fitted maximal effect; on the % scale 0 is the no-effect control and ±100 the full control effect; nearly all actives have a fitted effect of over 55% in size
The depositor's hits bear a star; i = inactive; ? = inconclusive; / = not tested or not shown. Hits are enriched below; roughly 0.97% of the tested compounds scored in any of these assays. Unless noted, the call rests on the fitted dose curve; in most records, active means well fitted curve in the direction sought with a large enough effect; inconclusive means small, poorly fitted or top-dose-only effect, or another doubt; inactive means no such curve, though single readings can be large; an effect the other way counts as inactive or inconclusive.

SMILES	pAkt inh	MmCpn inh	Epigenetic derep	CCT chaperon mod	MBNL1 CUG block	uPA generation
CCNC(=O)c1c(NC(=O)Cc2coc3cc(C)cc(C)c23)sc2c1CCCC2	/	/	-2%	/	/	/
CC(C)(C)c1ccc(Oc2ccc(NC(=O)c3ccco3)cn2)cc1	i	-3%	?	-1	/	1.3µM*
CCc1ccccc1NC(=O)CN1CCN(C(=O)CNC(=O)c2ccc(-c3ccccc3)cc2)CC1	i	-4%	/	-2	/	3.2µM*
CCN(C(=O)COC(=O)c1cc(=O)[nH]c2ccccc12)c1c(N)n(Cc2ccccc2)c(=O)[nH]c1=O	i	/	/	-2	/	-3%
COC(=O)c1cc(NC(=O)c2cccc(Cl)c2)c(=O)oc1/C=C/Nc1cc(C)cc(C)c1	/	0%	3.5µM*	/	9%	/
Cc1nn2c(CN(C(=O)CN3CCOCC3)c3ccccc3)nnc2c2ccccc12	i	-1%	0%	-34*	2%	-4%
C/C(=N\O)c1ccc2[nH]ccc2c1	i	0%	-1%	3	-2%	5%
CCOc1ccc(Br)cc1CC(=O)O	i	/	/	-3	/	2%
CCn1c(SCC(=O)Nc2cc(C)on2)nc2sc3c(c2c1=O)CCCC3	i	-10%	2%	4	53%	-5%
CCCOc1ccc(C2=NNC(c3cccs3)=Nc3ccc(OC)cc32)cc1	-125%*	2%	-1%	0	?	7%
Cc1cc(C)c(S(=O)(=O)Nc2ccc3oc4c(c3c2)CCCC4)cc1C	/	/	0%	/	/	/
CCOc1ccc(-n2c(C)cc(C(=O)CCl)c2C)cc1	i	-1%	?	-2	-9%	-11%
COc1ccc2c(c1)CC(C(=O)Nc1c(C)cc(C)cc1C)CO2 (stereo not given)	/	/	-1%	/	/	/
CCN(CC)c1ccc(/C=C2/SC(=O)N(C(C)C)C2=O)o1	i	0%	11µM*	-3	10%	-11%
Cc1cc(/C=C2\SC(=S)N(Cc3ccco3)C2=O)c(C)n1-c1cccnc1	i	0%	22µM*	-2	11%	2%
COc1ccc(CN2CCN(S(=O)(=O)c3ccc(NC(C)=O)cc3)CC2)cc1	i	0%	2%	0	-8%	-1%
COc1cc(N2CCCC2)c(OC)cc1/C=C(/C#N)c1cccc(F)c1	i	0%	3.2µM*	0	-5%	5%
CCC(=O)N1CCc2cc(S(=O)(=O)CCC(=O)NCc3ccc(C)cc3)ccc21	i	-1%	-2%	-3	1%	-25%
COc1ccc2nc3c(c([Si](C)(C)C(C)(C)C)c2c1)Cn1c-3cccc1=O	/	/	9%	/	/	/
O=S(=O)(c1ccc2[nH]c3c(c2c1)CCCC3)N1CCCCC1	/	-1%	/	-73*	2%	?
C#CCOCCOCCOCCNc1nc(N2CCN(C(=O)[C@H](CCC(=O)O)n3cc(CN)nn3)CC2)nc(N2CCN(C(=O)[C@H](CCC(=O)O)n3cc([C@@H](N)[C@H](C)CC)nn3)CC2)n1	i	0%	/	-33*	/	7%
CCOc1cc(CN2CCCC(CNC(=O)c3ccc(F)cc3)C2)ccc1OC (stereo not given)	i	2%	-1%	1	-5%	-4%
COc1cccc(-c2nc(SCc3cc(=O)c4cc(Cl)ccc4[nH]3)n[nH]2)c1	/	/	-1%	/	/	/
O=C(c1cncc(Br)c1)N1CCN(c2ccc(N3CCOCC3)nn2)CC1	i	-1%	-2%	-37*	12%	-10%
COc1ccc(C)cc1NC(=S)N1CC(C)OC(C)C1 (stereo not given)	i	-2%	/	-48*	-6%	9%
SMILES	pAkt inh	MmCpn inh	Epigenetic derep	CCT chaperon mod	MBNL1 CUG block	uPA generation
COc1ccccc1N1CCN(C(=O)c2noc(C)c2[N+](=O)[O-])CC1	i	0%	/	0	4%	-6%
COc1ccc(S(=O)(=O)N2CC(C(=O)O)Oc3ccc(CC(=O)O)cc32)cc1 (stereo not given)	-123%*	2%	2%	-2	-5%	1%
COc1ccc(N2CC(NC(=O)COc3ccc(F)cc3)CC2=O)cc1OC (stereo not given)	/	/	1%	/	/	/
COc1cc(/C=C(\C#N)C(=O)Nc2ccc3c(c2)OCCO3)ccc1O	i	0%	?	0	?	10µM*
O=C(c1c[nH]c2ccccc12)C(O)C(c1ccccc1)N1CCOCC1 (stereo not given)	i	1%	0%	-1	4%	3%
CNC(=O)c1c(NC(=O)c2ccc(N3C(=O)CCC3=O)cc2)sc2c1CCC(C)C2 (stereo not given)	i	/	/	0	/	8%
Cc1ccc(NC(=O)COC(=O)c2ccc3c(c2)OCCO3)cc1S(=O)(=O)N1CCOCC1	i	-2%	0%	2	-3%	-1%
ON=C1c2ccccc2-c2cc(Br)ccc21	i	/	/	2	/	-7%
CC(C)N=C(NC#N)SCc1ccccc1F	i	0%	-1%	1	-4%	/
COc1cc(C(=O)N2CCN(C3CCCCC3)CC2)cc(OC)c1OC	i	-3%	/	-1	-10%	15%
Nc1nc2ccccc2n1C(=O)c1ccccc1	i	-17%	1%	2	-2%	2.8µM*
Cc1ccc(S(=O)(=O)n2cc(-c3ccccc3)c3ccccc32)cc1	i	1%	/	-31*	/	1.1µM*
CC(NC(=O)CN1CCCC1)C12CC3CC(CC(C3)C1)C2 (stereo not given)	i	2%	-1%	-2	7%	/
CC1Sc2ccc(C(=O)NCc3ccccn3)cc2NC1=O (stereo not given)	i	0%	/	-4	/	3.2µM*
C=CCN1c2ccccc2[C@]23C[C@@H](C(=O)OC)N(C(=O)c4cc(C)oc4C)C2=NC(C(=O)OC)=C(C(=O)OC)[C@H]13	i	1%	0%	-2	1%	5.6µM*
COc1ccc(-c2cc(C)nc(SCC(=O)c3cccc([N+](=O)[O-])c3)n2)cc1	i	-8%	-2%	-46*	-4%	/
CCc1ccc(/C=C/c2c([N+](=O)[O-])c(=O)n(C)c(=O)n2C)cc1	i	-2%	/	3	?	6.3µM*
COc1cc(N=Nc2cccc(S(N)(=O)=O)c2)c2ccccc2c1N	i	-7%	32µM*	2	?	-13%
COC(=O)c1sccc1NC(=O)CNC(=O)c1ccccc1	i	0%	-1%	-76*	/	1%

Screens deposited in PubChem by National Center for Advancing Translational Sciences (NCATS).
